# Experimental data: PubChem BioAssay (EPA / NIEHS)
# Results filed as inconclusive are left out. Calls of active or inactive are those of the source. Rule for the calls, unless noted: active = hit-call score of the fitted dose curve at least 0.9, where 1 is the maximum; inactive = score below 0.9.
# What was measured:
# [1] = CCTE_Shafer_MEA_dev_firing_rate_mean: CCTE's Neural Network Formation Assay for Mean Firing Rate, Shafer Lab (AID 2284031)
# Summary of the method: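 Primary rat cortical neurons on 48-well MEA plates, exposed from plating day 0 with dosing renewed on DIV 5 and 9. Mean well firing rate over active electrodes, recorded days 5, 7, 9, 12, summarised as trapezoidal AUC.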
# [2] = CCTE_Shafer_MEA_dev_per_burst_spike_percent: CCTE's Neural Network Formation Assay for Percent of Spikes in a Burst, Shafer Lab (AID 2284032)
# Summary of the method: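 Rat primary cortical neurons on 16-electrode MEA wells, dosed from plating day 0 for 12 days with renewal on DIV 5 and 9; spikes-in-bursts percentage averaged over bursting electrodes, collapsed as AUC across days 5, 7, 9, 12; loss direction versus DMSO.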
# [3] = CCTE_Shafer_MEA_dev_burst_rate: CCTE's Neural Network Formation Assay for Burst Rate, Shafer Lab (AID 2284042)
# Summary of the method: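 Primary rat cortical neurons on PEI-coated 48-well MEA plates (laminin added with cells at plating) (16 electrodes/well), exposed from plating to day 12, dosing renewed at DIV 5 and 9. Burst rate averaged over active electrodes, recorded DIV 5, 7, 9, 12, summarized as AUC; loss versus DMSO.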
# [4] = CCTE_Shafer_MEA_dev_per_burst_interspike_interval: CCTE's Neural Network Formation Assay for Burst Interspike Interval, Shafer Lab (AID 2284044)
# Summary of the method: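 Readout is the average time between spikes inside single-electrode bursts, taken as a well mean across bursting electrodes. Cortical neurons from rat developed networks on MEA plates under continuous 12-day exposure; recordings on days 5, 7, 9 and 12 were integrated by trapezoidal AUC.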
# [5] = CCTE_Shafer_MEA_dev_burst_duration_mean: CCTE's Neural Network Formation Assay for Mean Burst Duration, Shafer Lab (AID 2284045)
# Summary of the method: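 Primary rat cortical neurons on PEI-coated 16-electrode MEA wells, exposed from plating through day 12 with compound renewed at DIV 5 and 9; spontaneous activity recorded days 5, 7, 9, 12. Well-mean burst duration collapsed as trapezoidal AUC, fitted for loss versus DMSO.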
# [6] = CCTE_Shafer_MEA_dev_interburst_interval_mean: CCTE's Neural Network Formation Assay for Mean Interburst Interval, Shafer Lab (AID 2284046);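 note: well-mean interburst interval of bursting electrodes as AUC over four recording days; curve fitted for decrease in interburst interval relative to DMSO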
# Summary of the method: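 Recordings on days 5, 7, 9 and 12 give well-mean interburst interval across actively bursting electrodes, summarized as area under the curve. Cultures: rat cortical neurons, continuous exposure from day 0, compound renewed at feeds; decrease analyzed versus DMSO.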
# [7] = CCTE_Shafer_MEA_dev_inter_network_spike_interval_mean: CCTE's Neural Network Formation Assay for Mean Inter-network Spike Interval, Shafer Lab (AID 2284047)
# Summary of the method: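 Primary rat cortical neurons on 16-electrode MEA wells, exposed from plating day 0 through DIV 12, compound renewed at DIV 5 and 9 media changes. Mean interval between network-spike peaks recorded DIV 5, 7, 9, 12; collapsed as trapezoidal AUC, fitted downward versus DMSO.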
# [8] = CCTE_Shafer_MEA_dev_network_spike_number: CCTE's Neural Network Formation Assay for Number of Network Spikes, Shafer Lab (AID 2284048)
# Summary of the method: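 Primary rat cortical neurons were seeded at 1.5 x 10^5 cells/well on PEI-coated 16-electrode MEA wells with laminin, exposed from plating day 0, compound renewed at DIV 5 and 9. Network spikes were recorded on days 5, 7, 9, 12 and summarized as trapezoidal AUC versus DMSO.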
# [9] = CCTE_Shafer_MEA_dev_network_spike_peak: CCTE's Neural Network Formation Assay for Mean Number of Electrodes in Network Spike, Shafer Lab (AID 2284049)
# Summary of the method: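 Continuous 12-day exposure of rat cortical cultures, starting at plating, on MEA plates. Endpoint: electrodes participating in network-spike peaks, AUC across DIV 5–12, DMSO as negative control.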
# [10] = CCTE_Shafer_MEA_dev_spike_duration_mean: CCTE's Neural Network Formation Assay for Mean Spike Duration, Shafer Lab (AID 2284051);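 note: mean network spike duration pooled as area under curve over DIV 5 to 12 recordings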
# Summary of the method: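 Primary rat cortical neurons on 16-electrode MEA wells (PEI-coated, laminin in plating drop), exposed from plating through DIV 12 with compound renewed at DIV 5 and 9. Mean network-spike duration recorded DIV 5, 7, 9, 12; trapezoidal AUC across days, DMSO baseline.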
# [11] = CCTE_Shafer_MEA_dev_network_spike_duration_std: CCTE's Neural Network Formation Assay for Standard Deviation of Network Spike Duration, Shafer Lab (AID 2284052);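 note: area under curve of spike duration SD across recording days 5 to 12; hits are decreases in network spike duration SD versus DMSO vehicle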
# Summary of the method: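 Primary rat cortical neurons on PEI-coated 16-electrode MEA wells, exposed from plating day 0 through day 12 with compound renewed at DIV 5 and 9. Network spike duration SD recorded on days 5, 7, 9, 12, collapsed as trapezoidal AUC; loss-of-signal fit versus DMSO.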
# [12] = CCTE_Shafer_MEA_dev_per_network_spike_spike_number_mean: CCTE's Neural Network Formation Assay for Mean Number of Spikes in a Network Spike, Shafer Lab (AID 2284053)
# Summary of the method: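 Primary rat cortical neurons on 48-well, 16-electrode MEA plates were exposed from plating to DIV 12, with dosing renewed on DIV 5 and 9. Spikes per network spike (0.05 s peak window) were recorded on DIV 5, 7, 9 and 12 and collapsed as trapezoidal AUC versus DMSO.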
# [13] = CCTE_Shafer_MEA_dev_per_network_spike_spike_percent: CCTE's Neural Network Formation Assay for Percent of Spikes in a Network Spike, Shafer Lab (AID 2284054)
# Summary of the method: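 Primary rat cortical neurons on 16-electrode MEA wells (PEI-coated, laminin at plating), exposed from day 0 with renewal at DIV 5 and 9; spikes within 0.05 s of network-spike peaks over total spikes, AUC across days 5, 7, 9, 12.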
# [14] = CCTE_Shafer_MEA_dev_LDH: CCTE's Lactate Dehydrogenase Assay for Cytotoxicity in the Neural Network Formation Assay, Shafer Lab (AID 2284068; active = hit-call score of the fitted dose curve at least 0.9, where 1 is the maximum;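 note: exposure for twelve days from plating with re-dosing on DIV 5 and 9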)
# Summary of the method: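 Primary rat cortical neurons were plated on PEI/laminin MEA plates and exposed from day 0 for twelve days, with compound renewed at DIV 5 and 9. Cytotoxicity was determined by spectrophotometric LDH assay relative to DMSO.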
# [15] = CCTE_Shafer_MEA_dev_AB: CCTE's Alamar Blue Assay for Cytotoxicity in the Neural Network Formation Assay, Shafer Lab (AID 2284083; active = hit-call score of the fitted dose curve at least 0.9, where 1 is the maximum;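 note: twelve days of exposure from plating with re-dosing on DIV 5 and 9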)
# Summary of the method: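 Primary rat cortical neurons on PEI-coated 48-well MEA plates, 1.5 x 10^5 cells/well in laminin drop; compound exposure from day 0 of plating for twelve days, renewed at medium changes on DIV 5 and 9. Viability read as resazurin reduction by fluorescence, relative to DMSO.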
# [16] = CCTE_Shafer_MEA_dev_mutual_information_norm: CCTE's Neural Network Formation Assay for Mutual Information Normalization, Shafer Lab (AID 2284091)
# Summary of the method: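 Rat cortical cultures, 48-well MEA, continuous exposure DIV 0–12 with full media/compound change DIV 5 and 9. Readout: inter-electrode mutual information, AxIS adaptive spike detection; AUC across DIV 5/7/9/12 recordings; DMSO baseline, negative fitting direction.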
# [17] = CCTE_Shafer_MEA_dev_correlation_coefficient_mean: CCTE's Neural Network Formation Assay for Mean Correlation Coefficient, Shafer Lab (AID 2284093)
# Summary of the method: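 Spontaneous activity recorded on days 5, 7, 9 and 12 post-plating; pairwise spike correlations are averaged across active electrodes and collapsed to an area-under-curve. Rat cortical cultures are dosed from plating through 12 days, with compound renewed at media changes.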
# [18] = IUF_NPC1b_proliferation_BrdU_72hr: Leibniz Research Institute for Environmental Medicine (IUF) 72-hour Neural Progenitor Cell Bromodeoxyuridine (BrdU) Proliferation Assay (NPC1b) (AID 2284207)
# Summary of the method: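 hNPC spheres (primary, GW 16-19 fetal cortex), single sphere/well, EGF+FGF medium; 72 h compound, no renewal; BrdU pulse last 16 h; luminescent ELISA; activity vs DMSO baseline; growth-factor withdrawal as positive control.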
# [19] = IUF_NPC1_viability_72hr: Viability Assessment at 72 hours in the Leibniz Research Institute for Environmental Medicine (IUF) Neural Progenitor Cell Proliferation Assay (NPC1) (AID 2284209)
# Summary of the method: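 Single spheres (0.25-0.35 mm) of human fetal cortex-derived neural progenitor cells were grown in proliferation medium with EGF and FGF at 37C and 5% CO2. They were exposed for 72 h without renewal, and viability was read by alamar blue resorufin fluorescence.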
# [20] = CCTE_Mundy_HCI_Cortical_Synap_Neur_Matur_NeuriteSpotCountPerNeuriteLength: CCTE's Synaptogenesis and Neurite Maturation Assay in rat cortical cells for Neurite Spot Count per Neurite Length, Mundy Lab (AID 2284210)
# Summary of the method: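 Rat primary cortical cultures, glia arrested with AraC at DIV 5, were dosed with media change at DIV 7 and fixed at DIV 12. Synaptophysin puncta per MAP2-labelled neurite length were quantified by high-content imaging versus DMSO.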
# [21] = CCTE_Mundy_HCI_Cortical_NOG_NeuriteCount: CCTE's Neurite Outgrowth Assay in rat cortical cells for Neurite Count, Mundy Lab (AID 2284212);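 note: cells fixed about two days after chemical exposure began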
# Summary of the method: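 Neurite number per cell from high-content imaging of betaIII-tubulin immunostaining, with Hoechst nuclear counterstain.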
compound,measurement,setting,value
F,outcome,[1],inactive
same,outcome,[2],inactive
same,outcome,[3],inactive
same,outcome,[4],inactive
same,outcome,[5],inactive
same,outcome,[6],inactive
same,outcome,[7],inactive
same,outcome,[8],inactive
same,outcome,[9],inactive
same,outcome,[10],inactive
same,outcome,[11],inactive
same,outcome,[12],inactive
same,outcome,[13],inactive
same,outcome,[14],inactive
same,outcome,[15],inactive
same,outcome,[16],inactive
same,outcome,[17],inactive
same,AC50,[18],1040 µM (active)
same,AC50,[19],2640 µM (active)
same,outcome,[20],inactive
same,outcome,[21],inactive
